# Screening data from PubChem BioAssay.
# Only a selection was taken, and hits are over-represented in it overall.
# SARS PLpro yeast – blocks SARS-CoV papain-like protease in a yeast assay; Potency, µM (doses to about 32.9 µM), for the others: at the highest dose activity, positive = growth rescue, usual class: activators; S. cerevisiae expressing SARS-CoV PLpro, growth rescue; actives 0.19% (n = 330,000); calls by dose curve; further: potency means the concentration at half of the fitted maximal effect; 0% is about no effect; nearly all actives have a fitted effect of over 55% in size
# LmPK inhibitor – LmPK (Leishmania mexicana) enzyme inhibition. Potency, µM (doses to about 57.5 µM), without a hit: top-dose activity change, negative = inhibition, usual class: inhibitors. AID 1721. Q27686. purified LmPK, Kinase-Glo ATP luminescence, 1 h. actives 0.37% (n = 290,000); further: potency means the concentration at half of the fitted maximal effect; on the % scale 0 is the no-effect control and ±100 the full control effect
# Target sequence (Q27686 whole entry, looked up): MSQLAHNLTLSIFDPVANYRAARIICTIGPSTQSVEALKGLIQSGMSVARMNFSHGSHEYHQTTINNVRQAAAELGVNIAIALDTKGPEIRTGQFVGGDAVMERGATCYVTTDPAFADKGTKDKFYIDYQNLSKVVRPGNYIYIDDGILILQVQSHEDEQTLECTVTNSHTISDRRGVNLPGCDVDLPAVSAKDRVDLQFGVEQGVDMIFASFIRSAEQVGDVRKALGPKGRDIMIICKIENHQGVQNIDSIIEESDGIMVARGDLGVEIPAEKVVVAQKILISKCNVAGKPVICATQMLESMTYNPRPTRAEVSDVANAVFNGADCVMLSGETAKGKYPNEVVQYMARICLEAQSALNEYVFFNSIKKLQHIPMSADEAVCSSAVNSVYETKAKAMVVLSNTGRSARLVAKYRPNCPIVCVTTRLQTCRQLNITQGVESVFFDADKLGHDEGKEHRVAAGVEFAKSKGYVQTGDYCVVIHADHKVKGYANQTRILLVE
#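 Pyruvate kinase activity monitored as ATP production (luciferase luminescence). Conditions: 0.1 nM enzyme, 0.5 mM PEP, 0.1 mM ADP, 1 h, RT; normalized against uninhibited and no-enzyme wells.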
# NS1 function inh – influenza NS1 inhibition; AID 2326; Potency, µM (doses to about 46.1 µM), for the others: at the highest dose activity, positive = more growth; actives 0.4% (n = 270,000); calls by dose curve; further: potency means the concentration at half of the fitted maximal effect; actives are rising curves; nearly all actives have a fitted effect of over 50% in size
#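 Recovery from NS1-induced slow growth read by OD600 in budding yeast switched to galactose assay medium (pH 6.0, -URA) at 1:100 dilution. Compound 23 nl per well; the matching strain lacking NS1 serves as control.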
# Tb PYK inh – T. brucei pyruvate kinase inhibition; TbPYK enzyme, Kinase-Glo Plus ATP luminescence, 45 min; AID 624173; actives 0.12% (n = 410,000); Q57TT1; Potency, µM (doses to about 76.8 µM), without a hit: top-dose activity, negative = inhibition, usual class: inhibitors; further: potency means the concentration at half of the fitted maximal effect; on the % scale 0 is the no-effect control and ±100 the full control effect; nearly all actives have a fitted effect of over 50% in size
#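 Enzyme and substrate buffer are dispensed first and compound is pin-transferred. ADP at 130 uM final then starts the reaction, which runs 45 min at room temperature. Detection reagent is added for 10 min before luminescence is imaged.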
# CHX counter – affects cycloheximide protein synthesis inhibition readout, counter-screen. cell reporter, cycloheximide protein synthesis inhibition counterscreen. max response, %. actives 12% (n = 300,000). AID 2314; in the data active means max response mostly above about 13%, no sharp cut-off; inactive means mostly below about 14%; further: read at 38.3 µM for the half of the compounds with a filed dose; 0% is about no effect
# Shiga toxin inh – blocks Shiga toxin action in Vero cells; Vero cells, Shiga toxin protein synthesis inhibition reporter; inhibition, % at 38.7 µM; actives 9.2% (n = 290,000); AID 2315; in the data active means inhibition mostly above about 28%, no sharp cut-off; inactive means mostly below about 43%; further: 0% is about no effect
# The depositor's hits bear a star; ? = inconclusive; nt = not tested or not shown; [ ] = remark or other dose. Unless noted, the call rests on the fitted dose curve; in most records, active means well fitted curve in the direction sought with a large enough effect; inconclusive means small, poorly fitted or top-dose-only effect, or another doubt; inactive means no such curve, though single readings can be large; an effect the other way counts as inactive or inconclusive.
SMILES,SARS PLpro yeast,LmPK inhibitor,NS1 function inh,Tb PYK inh,CHX counter,Shiga toxin inh
N/C(=N\OC(=O)c1cccc(Cl)c1)c1ccncc1,-1.7%,-3.5%,4.5%,3.7%,38.5*,58.7*
CCn1c(=O)cc(OCC(=O)Nc2cc(OC)c(OC)c(OC)c2)c2ccccc21,nt,nt,nt,-4.5%,nt,nt
CCn1ccnc1CN(C)C(=O)c1cc(COc2ccc(OC)c3ccccc23)on1,-1.1%,-1.1%,-40.0%,-2.9%,8.3*,11.9
[O-][N+](=Cc1ccccc1)c1ccc(Cl)cc1,nt,nt,nt,-19.5%,nt,nt
CCCCNC(=O)CCC(=O)Nc1ccc2nc(N3CCCCC3)cc(C)c2c1,4.0%,1.4%,nt,0.4%,31.0*,63.0*
C/C(=N\NC(=S)Nc1ccccc1)C1Cc2ccccc2C(=O)O1 (centres undefined),1.0%,-1.1%,8.6%,-20.1%,51.1*,82.1*
CC(=O)Nc1ccc(-c2cn3ccsc3n2)cc1,19.1%,-18.1%,-14.8%,3.8%,30.4*,62.3*
Cc1ccc(S(=O)(=O)N2Cc3ccccc3CC2C(N)=O)cc1 (centres undefined),nt,nt,nt,-7.3%,nt,nt
Cc1ccc(OCC(=O)Nc2ccc(S(=O)(=O)Nc3cc(C)nc(C)n3)cc2)c(Br)c1,nt,nt,nt,-5.0%,nt,nt
Cc1ccc(OCc2cc(C(=O)N(C)Cc3nccn3C)no2)cc1C,3.0%,-0.2%,6.3%,-11.6%,22.2,19.5
CN(C)c1ccc(CNc2ncnc3sccc23)cc1,-11.8%,0.2%,-23.7%,-3.7%,1.7,14.3
O=C(CSc1ccc(-c2ccccn2)nn1)c1ccc([N+](=O)[O-])cc1,26.7%,4.3%,nt,-3.3%,3.8,68.8
CN(C)c1ccc(NC(=O)c2sc(SCC(=O)Nc3ccc(Br)cc3)nc2N)cc1,-0.1%,-0.3%,21.9%,-2.5%,-2.7,23.8
CC(=O)Nc1ccc(S(=O)(=O)N2CCc3nc(-c4ccccc4)c4c(c3C2)CO[C@@H](C)C4)cc1,nt,-1.1%[11.5 µM],nt,nt,nt,nt
COC(=O)c1c(NC(=O)Cc2coc3cc(C)cc(C)c23)sc2c1CCC2,nt,nt,nt,-3.9%,nt,nt
CSc1nc(N)c(C(=O)Nc2ccc([N+](=O)[O-])cc2)s1,?,4.3%,3.3%,2.8%,32.0*,50.4*
CC(C)Cc1nc(SCC(=O)N2CCCCC2)c2c(=O)n(C)c(=O)n(C)c2n1,0.2%,-2.5%,0.0%,-9.0%,-2.5,-4.4
CCOC(=O)[C@]12CCCC=C1N(Cc1ccc3c(c1)OCO3)C(=O)[C@H](CC(=O)NCCCN1CCCC1=O)C2,nt,nt,nt,-13.3%,nt,nt
CCNC(=S)Nc1ccc(N(c2ccccc2)C(C)C)cc1,0.0%,0.3%,-5.5%,1.0%,17.4*,57.0*
O=C(Nc1cccc(-c2nc3cccnc3s2)c1)c1ccco1,-11.7%,4.2%,-34.8%,0.6%,20.3*,57.2*
O=C(N/N=C\c1ccc(OC(=O)c2cccs2)cc1)c1ccc(Cl)cc1,-8.5%,0.4%,-17.1%,5.8%,-1.0,15.7
O=c1[nH]c2ccccc2nc1Cc1ccc(Cl)cc1,-1.4%,2.8%,-12.2%,-3.4%,24.3,-4.2
Cn1cc(SCC(=O)N2CCOCC2)c2ccccc21,-3.4%,-0.4%,-0.3%,-25.2%,21.7*,92.7*
CCC/C=N/NC(=O)CNC(=O)c1ccccc1Cl,-3.6%,-1.0%,4.9%,-5.0%,5.2,4.8
O=C(NNC(=O)c1ccccn1)c1ccc(OC(F)F)cc1,3.3%,nt,nt,-5.6%,nt,nt
N#Cc1cc2c(nc1SCC(=O)Nc1nccs1)CCCCC2,?,-0.8%,11.1%,-10.3%,49.2*,94.1*
Nc1ccccc1SCC(=O)Nc1ccc2c(c1)OCO2,2.2%,-8.9%,-16.3%,-5.3%,22.9*,73.3*
C/C=C/c1ccc(OCCCN2C(=O)NC(C)(C)C2=O)c(OC)c1,2.6%,2.5%,1.1%,-0.1%,23.0*,26.7
N/C(=N\OC(=O)CCCc1ccccc1)c1cccc([N+](=O)[O-])c1,-58.1%,0.0%,-28.2%,-13.5%,6.7,-5.5
CCc1nnc(NC(=O)CSc2nc3c([nH]c4ccccc43)c(=O)n2-c2ccc(OC)cc2)s1,nt,nt,nt,-3.2%,nt,nt
